Out of some 5,500 compounds screened, about 2,000 (36%) were called active. Another 18% or so got no clear call; they are omitted. Cut-off read from the data, not from the text of the source: active = normalized growth mostly below about 0.91 (no sharp cut-off); inconclusive = no clear call, values can overlap the other calls; inactive = mostly above about 0.92. The list shows a part of the results.
Assay: chemical genetic growth profiling, strain panel (AID 1159580);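 note: tested at 20 µM; growth read once vehicle control cultures reached saturation at 30 °C; 1 = growth at the plate median or of vehicle wells; lower values mean less growth of the strain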
Settings: growth OD

Measured: normalized growth

CCCCCCCCCCCCCCCC[N+](C)(C)C
active: S. cerevisiae deletion strains, locus YJR075W, strain HOC1, hits give low values 0.0608 | S. cerevisiae deletion strains, locus YKL009W, strain mrt4, hits give low values 0.126 | S. cerevisiae deletion strains, locus YKL068W, hits give low values 0.057 | S. cerevisiae deletion strains, locus YKL085W, strain MDH1 (second series), hits give low values 0.0537 | S. cerevisiae deletion strains, locus YKL085W, strain MDH1, hits give low values 0.0537 | S. cerevisiae deletion strains, locus YKL160W, strain elf1, hits give low values 0.0583 | S. cerevisiae deletion strains, locus YKL190W, strain CNB1, hits give low values 0.0478 | S. cerevisiae deletion strains, locus YKR001C, strain vps1, hits give low values 0.0609 | S. cerevisiae deletion strains, locus YKR026C, strain gcn3, hits give low values 0.0627 | S. cerevisiae deletion strains, locus YKR091W, strain srl3, hits give low values 0.0569 | S. cerevisiae deletion strains, locus YLL001W, strain dnm1, hits give low values 0.0599 | S. cerevisiae deletion strains, locus YLL026W, hits give low values 0.0546 | S. cerevisiae deletion strains, locus YLL041C, strain sdh2, hits give low values 0.0568 | S. cerevisiae deletion strains, locus YLR027C, strain aat2, hits give low values 0.0555 | S. cerevisiae deletion strains, locus YLR039C, strain RIC1, hits give low values 0.0825 | S. cerevisiae deletion strains, locus YLR058C, strain SHM2, hits give low values 0.0453 | S. cerevisiae deletion strains, locus YLR102C, strain apc9, hits give low values 0.0605 | S. cerevisiae deletion strains, locus YLR113W, strain HOG1, hits give low values 0.113 | S. cerevisiae deletion strains, locus YLR221C, strain rsa3, hits give low values 0.0541 | S. cerevisiae deletion strains, locus YLR258W, strain gsy2, hits give low values 0.0561 | S. cerevisiae deletion strains, locus YLR262C, strain YPT6 (second series), hits give low values 0.0788 | S. cerevisiae deletion strains, locus YLR262C, strain YPT6, hits give low values 0.0977 | S. cerevisiae deletion strains, locus YLR268W, strain sec22, hits give low values 0.0658 | S. cerevisiae deletion strains, locus YLR320W, strain mms22, hits give low values 0.0733 | S. cerevisiae deletion strains, locus YLR330W, strain CHS5, hits give low values 0.0514 | S. cerevisiae deletion strains, locus YLR342W, strain FKS1 (second series), hits give low values 0.0636 | S. cerevisiae deletion strains, locus YLR342W, strain FKS1, hits give low values 0.0598 | S. cerevisiae deletion strains, locus YLR357W, strain rsc2, hits give low values 0.103 | S. cerevisiae deletion strains, locus YLR370C, strain arc18, hits give low values 0.061 | S. cerevisiae deletion strains, locus YLR371W, strain rom2, hits give low values 0.0606 | S. cerevisiae deletion strains, locus YLR384C, strain iki3, hits give low values 0.0599 | S. cerevisiae deletion strains, locus YLR418C, strain cdc73, hits give low values 0.0891 | S. cerevisiae deletion strains, locus YML016C, strain PPZ1, hits give low values 0.0596 | S. cerevisiae deletion strains, locus YML032C, strain rad52, hits give low values 0.0653 | S. cerevisiae deletion strains, locus YML120C, strain ndi1, hits give low values 0.0558 | S. cerevisiae deletion strains, locus YML124C, strain tub3, hits give low values 0.0593 | S. cerevisiae deletion strains, locus YMR058W, strain fet3, hits give low values 0.0569 | S. cerevisiae deletion strains, locus YMR078C, strain ctf18, hits give low values 0.0689 | S. cerevisiae deletion strains, locus YMR125W, strain sto1, hits give low values 0.0643 | S. cerevisiae deletion strains, locus YMR129W, hits give low values 0.0561 | S. cerevisiae deletion strains, locus YMR205C, strain PFK2, hits give low values 0.0755 | S. cerevisiae deletion strains, locus YMR223W, strain ubp8, hits give low values 0.0626 | S. cerevisiae deletion strains, locus YMR231W, strain pep5, hits give low values 0.0651 | S. cerevisiae deletion strains, locus YMR263W, strain SAP30, hits give low values 0.0582 | S. cerevisiae deletion strains, locus YMR307W, strain GAS1, hits give low values 0.119 | S. cerevisiae deletion strains, locus YNL067W, strain RPL9B, hits give low values 0.0498 | S. cerevisiae deletion strains, locus YNL071W, strain lat1, hits give low values 0.0578 | S. cerevisiae deletion strains, locus YNL128W, strain TEP1, hits give low values 0.0627 | S. cerevisiae deletion strains, locus YNL153C, strain GIM3, hits give low values 0.0486 | S. cerevisiae deletion strains, locus YNL183C, strain NPR1, hits give low values -0.00175 | S. cerevisiae deletion strains, locus YNL209W, strain ssb2, hits give low values 0.0612 | S. cerevisiae deletion strains, locus YNL233W, strain BNI4, hits give low values 0.053 | S. cerevisiae deletion strains, locus YNL248C, strain rpa49, hits give low values 0.0567 | S. cerevisiae deletion strains, locus YNL250W, strain rad50, hits give low values 0.0666 | S. cerevisiae deletion strains, locus YNL271C, strain bni1, hits give low values 0.0608 | S. cerevisiae deletion strains, locus YNL298W, strain CLA4, hits give low values 0.0592 | S. cerevisiae deletion strains, locus YNL307C, strain MCK1, hits give low values 0.0664 | S. cerevisiae deletion strains, locus YNL322C, strain KRE1 (second series), hits give low values 0.0599 | S. cerevisiae deletion strains, locus YNL322C, strain KRE1, hits give low values 0.0495 | S. cerevisiae deletion strains, locus YNR049C, strain mso1, hits give low values 0.0575 | S. cerevisiae deletion strains, locus YNR052C, strain pop2, hits give low values 0.0593 | S. cerevisiae deletion strains, locus YOL006C, strain TOP1, hits give low values 0.0794 | S. cerevisiae deletion strains, locus YOL012C, strain htz1 0.179 | S. cerevisiae deletion strains, locus YOL147C, strain pex11, hits give low values 0.0577 | S. cerevisiae deletion strains, locus YOR001W, strain rrp6, hits give low values 0.0595 | S. cerevisiae deletion strains, locus YOR061W, strain CKA2, hits give low values 0.0395 | S. cerevisiae deletion strains, locus YOR069W, strain VPS5, hits give low values 0.0494 | S. cerevisiae deletion strains, locus YOR070C, strain gyp1, hits give low values 0.0582 | S. cerevisiae deletion strains, locus YOR080W, strain dia2, hits give low values 0.0639 | S. cerevisiae deletion strains, locus YOR083W, strain WHI5, hits give low values 0.0574 | S. cerevisiae deletion strains, locus YOR106W, strain vam3, hits give low values 0.0616 | S. cerevisiae deletion strains, locus YOR136W, strain idh2, hits give low values 0.0711 | S. cerevisiae deletion strains, locus YOR144C, strain elg1, hits give low values 0.0571 | S. cerevisiae deletion strains, locus YOR184W, strain ser1, hits give low values 0.0671 | S. cerevisiae deletion strains, locus YOR231W, strain MKK1, hits give low values 0.0937 | S. cerevisiae deletion strains, locus YOR265W, strain rbl2, hits give low values 0.0534 | S. cerevisiae deletion strains, locus YOR270C, strain vph1, hits give low values 0.0651 | S. cerevisiae deletion strains, locus YOR290C, strain snf2, hits give low values 0.0594 | S. cerevisiae deletion strains, locus YOR316C, strain cot1, hits give low values 0.0575 | S. cerevisiae deletion strains, locus YPL051W, strain arl3, hits give low values 0.0558 | S. cerevisiae deletion strains, locus YPL055C, strain LGE1, hits give low values 0.0731 | S. cerevisiae deletion strains, locus YPL078C, strain atp4, hits give low values 0.0629 | S. cerevisiae deletion strains, locus YPL106C, strain sse1, hits give low values 0.0805 | S. cerevisiae deletion strains, locus YPL240C, strain hsp82, hits give low values 0.0545 | S. cerevisiae deletion strains, locus YPL241C, strain CIN2, hits give low values 0.0519 | S. cerevisiae deletion strains, locus YPL256C, strain CLN2, hits give low values 0.107 | S. cerevisiae deletion strains, locus YPR119W, strain clb2, hits give low values 0.0613 | S. cerevisiae deletion strains, locus YPR141C, strain kar3, hits give low values 0.0706 | S. cerevisiae deletion strains, locus YPR163C, strain tif3, hits give low values 0.0686 | S. cerevisiae deletion strains, locus YPR167C, strain met16, hits give low values 0.0617 | S. cerevisiae deletion strains, strain wtn01, hits give low values 0.0595 | S. cerevisiae strains, strain wild type, hits give low values 0.0507

Source: PubChem BioAssay AID1159580 (chemical genetic matrix, 2015)
